# Experimental data: PMC7862700, “An all-to-all approach to the identification of sequence-specific readers for epigenetic DNA modifications on cytosine”
# How the values were obtained:
# Assay in all cases: DAPPL (digital affinity profiling via proximity ligation, sequencing); 10 mM Tris-HCl pH 7.5, 50 mM NaCl, 1 mM DTT, 4% glycerol, room temperature, 30 min; GST-TFs on glutathione beads, 16-mer random dsDNA library, 0.1% formaldehyde crosslink after washing; high values mean tight binding
# FLI1 = target: T1, FLI1 (Homo sapiens, UniProt Q01543 1-452); settings: protein: recombinant; tags: N-terminal GST; dsDNA, one strand shown
# T1 sequence: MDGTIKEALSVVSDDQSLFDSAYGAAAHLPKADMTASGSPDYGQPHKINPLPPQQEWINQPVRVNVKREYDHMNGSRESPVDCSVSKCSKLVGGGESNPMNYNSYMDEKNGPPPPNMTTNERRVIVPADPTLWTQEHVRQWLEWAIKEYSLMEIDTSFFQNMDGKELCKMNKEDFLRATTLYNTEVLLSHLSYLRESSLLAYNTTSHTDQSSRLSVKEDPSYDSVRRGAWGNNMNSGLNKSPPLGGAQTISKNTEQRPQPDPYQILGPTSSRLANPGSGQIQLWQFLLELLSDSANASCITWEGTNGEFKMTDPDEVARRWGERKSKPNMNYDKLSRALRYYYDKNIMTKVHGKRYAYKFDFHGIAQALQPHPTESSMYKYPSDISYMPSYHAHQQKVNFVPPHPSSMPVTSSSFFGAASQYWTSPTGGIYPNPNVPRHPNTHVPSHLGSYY
# Outline: (§1)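 The binding signal reported is, for every hexamer, its read frequency for a factor over its read frequency for the tag-only sample. Reads came from pools of yeast-expressed, GST-fused human transcription factors on glutathione beads, barcoded with DNA and mixed with that sample, which were incubated with 200 nmole of a random double-stranded 16-mer DNA library in Tris/NaCl/DTT/glycerol buffer at room temperature for 30 min. After washing, the pools were crosslinked with 0.1% formaldehyde, proximity-ligated with BsaI/T4 ligase for 1 h at 37 °C, PCR-amplified and sequenced on an Illumina NextSeq500.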
# ELK1 = target: T2, ELK1 (Homo sapiens, UniProt P19419 1-428); settings: protein: recombinant; tags: N-terminal GST; dsDNA, one strand shown
# T2 sequence: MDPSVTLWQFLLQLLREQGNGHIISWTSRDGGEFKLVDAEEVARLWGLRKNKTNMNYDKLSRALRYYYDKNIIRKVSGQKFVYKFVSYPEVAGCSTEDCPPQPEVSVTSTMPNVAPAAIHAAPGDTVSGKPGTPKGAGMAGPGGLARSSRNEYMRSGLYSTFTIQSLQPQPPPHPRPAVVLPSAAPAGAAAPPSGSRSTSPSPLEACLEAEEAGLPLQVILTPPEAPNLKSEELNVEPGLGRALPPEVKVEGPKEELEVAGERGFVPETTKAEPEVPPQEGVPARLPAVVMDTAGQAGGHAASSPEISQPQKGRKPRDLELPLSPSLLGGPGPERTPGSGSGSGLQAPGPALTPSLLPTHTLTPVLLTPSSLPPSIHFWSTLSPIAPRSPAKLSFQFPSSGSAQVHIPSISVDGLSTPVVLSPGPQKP
# Outline: as §1
# GABPA = target: T3, GABPA (Homo sapiens, UniProt Q06546 1-454); settings: protein: recombinant; tags: N-terminal GST; dsDNA, one strand shown
# T3 sequence: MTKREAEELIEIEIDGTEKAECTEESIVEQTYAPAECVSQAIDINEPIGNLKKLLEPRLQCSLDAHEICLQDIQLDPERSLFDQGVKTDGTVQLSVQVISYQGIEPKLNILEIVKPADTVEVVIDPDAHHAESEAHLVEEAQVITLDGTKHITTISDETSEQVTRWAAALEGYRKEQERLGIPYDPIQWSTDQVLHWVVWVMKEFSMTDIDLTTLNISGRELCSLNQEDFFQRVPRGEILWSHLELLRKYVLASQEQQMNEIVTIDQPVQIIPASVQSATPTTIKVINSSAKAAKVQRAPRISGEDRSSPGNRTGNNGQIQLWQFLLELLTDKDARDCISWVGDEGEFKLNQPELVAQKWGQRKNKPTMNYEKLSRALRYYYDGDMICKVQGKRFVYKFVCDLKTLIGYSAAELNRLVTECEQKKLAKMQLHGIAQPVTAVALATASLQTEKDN
# Outline: as §1
# ERG = target: T4, ERG (Homo sapiens, UniProt P11308 1-479); settings: protein: recombinant; tags: N-terminal GST; dsDNA, one strand shown
# T4 sequence: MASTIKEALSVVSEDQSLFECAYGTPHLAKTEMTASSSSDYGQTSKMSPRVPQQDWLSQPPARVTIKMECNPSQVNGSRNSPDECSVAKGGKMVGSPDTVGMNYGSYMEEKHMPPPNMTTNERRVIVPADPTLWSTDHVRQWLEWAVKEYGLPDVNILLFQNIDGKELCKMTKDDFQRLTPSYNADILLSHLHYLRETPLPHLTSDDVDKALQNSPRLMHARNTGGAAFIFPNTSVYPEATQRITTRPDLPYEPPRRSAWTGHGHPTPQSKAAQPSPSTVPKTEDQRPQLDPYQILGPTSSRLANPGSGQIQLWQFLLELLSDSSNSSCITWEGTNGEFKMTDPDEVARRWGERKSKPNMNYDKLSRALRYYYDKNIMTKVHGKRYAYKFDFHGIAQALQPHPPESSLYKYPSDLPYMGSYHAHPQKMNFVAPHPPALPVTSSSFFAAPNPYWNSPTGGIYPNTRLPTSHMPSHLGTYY
# Outline: as §1
# ELF1 = ELF1 (Homo sapiens, UniProt P32519 1-619); settings: protein: recombinant; tags: N-terminal GST; dsDNA, one strand shown
# ELF1, sequence (P32519 whole entry): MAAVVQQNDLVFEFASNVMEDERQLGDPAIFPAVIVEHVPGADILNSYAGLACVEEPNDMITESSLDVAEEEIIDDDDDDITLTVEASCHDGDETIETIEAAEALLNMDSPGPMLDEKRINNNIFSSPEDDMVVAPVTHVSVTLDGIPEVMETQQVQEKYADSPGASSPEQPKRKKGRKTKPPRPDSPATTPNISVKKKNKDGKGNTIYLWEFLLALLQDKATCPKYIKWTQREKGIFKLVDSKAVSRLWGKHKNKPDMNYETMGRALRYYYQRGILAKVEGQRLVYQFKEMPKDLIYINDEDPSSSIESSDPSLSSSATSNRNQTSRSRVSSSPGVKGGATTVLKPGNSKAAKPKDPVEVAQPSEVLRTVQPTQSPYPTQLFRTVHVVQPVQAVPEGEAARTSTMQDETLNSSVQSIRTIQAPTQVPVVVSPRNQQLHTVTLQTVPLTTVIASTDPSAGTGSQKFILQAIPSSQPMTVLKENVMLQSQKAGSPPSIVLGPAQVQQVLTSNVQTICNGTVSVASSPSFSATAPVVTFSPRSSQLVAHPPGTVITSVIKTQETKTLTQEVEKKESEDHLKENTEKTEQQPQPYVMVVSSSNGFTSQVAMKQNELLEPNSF
# Outline: as §1
# EHF = target: T5, EHF (Homo sapiens, UniProt Q9NZC4 1-300); settings: protein: recombinant; tags: N-terminal GST; dsDNA, one strand shown
# T5 sequence: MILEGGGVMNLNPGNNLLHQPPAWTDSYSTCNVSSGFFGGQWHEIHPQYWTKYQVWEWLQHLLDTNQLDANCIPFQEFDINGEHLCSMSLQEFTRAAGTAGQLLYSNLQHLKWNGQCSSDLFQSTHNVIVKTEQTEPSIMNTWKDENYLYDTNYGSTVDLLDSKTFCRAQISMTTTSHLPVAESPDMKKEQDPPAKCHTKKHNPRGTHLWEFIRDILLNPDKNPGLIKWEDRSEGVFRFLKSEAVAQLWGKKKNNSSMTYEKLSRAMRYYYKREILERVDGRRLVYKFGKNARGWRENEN
# Outline: as §1
# SPI1 = SPI1 (Homo sapiens, UniProt P17947 1-270); settings: protein: recombinant; tags: N-terminal GST; dsDNA, one strand shown
# Outline: as §1
# SPIB = SPIB (Homo sapiens, UniProt Q01892 1-262); settings: protein: recombinant; tags: N-terminal GST; dsDNA, one strand shown
# SPIB, sequence (Q01892 whole entry): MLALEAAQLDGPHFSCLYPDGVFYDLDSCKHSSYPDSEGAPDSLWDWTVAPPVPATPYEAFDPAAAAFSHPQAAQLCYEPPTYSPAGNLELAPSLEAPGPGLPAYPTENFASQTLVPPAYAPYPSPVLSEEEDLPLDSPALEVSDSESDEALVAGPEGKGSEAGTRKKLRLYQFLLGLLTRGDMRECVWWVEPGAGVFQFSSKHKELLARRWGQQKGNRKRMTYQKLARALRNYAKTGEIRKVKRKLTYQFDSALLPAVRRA
# Outline: as §1
# FEV = target: T6, FEV (Homo sapiens, UniProt Q99581 1-238); settings: protein: recombinant; tags: N-terminal GST; dsDNA, one strand shown
# T6 sequence: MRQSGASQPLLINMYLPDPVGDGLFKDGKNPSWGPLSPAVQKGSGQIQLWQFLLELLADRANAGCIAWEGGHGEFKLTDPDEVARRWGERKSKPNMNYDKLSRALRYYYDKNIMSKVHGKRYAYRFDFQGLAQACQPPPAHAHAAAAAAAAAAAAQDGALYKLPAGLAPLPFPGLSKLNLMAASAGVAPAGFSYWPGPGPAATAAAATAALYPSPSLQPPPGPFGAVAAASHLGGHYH
# Outline: as §1
# ETV5 = ETV5 (Homo sapiens, UniProt P41161 1-510); settings: protein: recombinant; tags: N-terminal GST; dsDNA, one strand shown
# ETV5, sequence (P41161 whole entry): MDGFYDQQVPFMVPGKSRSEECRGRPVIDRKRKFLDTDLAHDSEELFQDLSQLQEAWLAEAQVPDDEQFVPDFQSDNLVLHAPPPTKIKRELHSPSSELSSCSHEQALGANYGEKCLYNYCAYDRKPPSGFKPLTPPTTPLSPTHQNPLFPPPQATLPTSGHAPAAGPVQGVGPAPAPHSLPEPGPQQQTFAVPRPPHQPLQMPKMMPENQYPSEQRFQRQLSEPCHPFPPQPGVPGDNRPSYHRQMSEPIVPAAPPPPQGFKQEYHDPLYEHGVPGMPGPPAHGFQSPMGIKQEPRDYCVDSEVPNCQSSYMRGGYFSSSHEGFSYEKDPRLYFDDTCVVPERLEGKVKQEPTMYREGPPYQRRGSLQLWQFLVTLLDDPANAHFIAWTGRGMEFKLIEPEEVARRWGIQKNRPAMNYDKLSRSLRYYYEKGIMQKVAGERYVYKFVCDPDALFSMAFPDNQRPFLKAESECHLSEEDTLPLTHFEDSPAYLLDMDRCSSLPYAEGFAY
# Outline: as §1
# HSF1 = HSF1 (Homo sapiens, UniProt Q00613 1-529); settings: protein: recombinant; tags: N-terminal GST; chain copies: 3; dsDNA, one strand shown
# HSF1, sequence (Q00613 whole entry): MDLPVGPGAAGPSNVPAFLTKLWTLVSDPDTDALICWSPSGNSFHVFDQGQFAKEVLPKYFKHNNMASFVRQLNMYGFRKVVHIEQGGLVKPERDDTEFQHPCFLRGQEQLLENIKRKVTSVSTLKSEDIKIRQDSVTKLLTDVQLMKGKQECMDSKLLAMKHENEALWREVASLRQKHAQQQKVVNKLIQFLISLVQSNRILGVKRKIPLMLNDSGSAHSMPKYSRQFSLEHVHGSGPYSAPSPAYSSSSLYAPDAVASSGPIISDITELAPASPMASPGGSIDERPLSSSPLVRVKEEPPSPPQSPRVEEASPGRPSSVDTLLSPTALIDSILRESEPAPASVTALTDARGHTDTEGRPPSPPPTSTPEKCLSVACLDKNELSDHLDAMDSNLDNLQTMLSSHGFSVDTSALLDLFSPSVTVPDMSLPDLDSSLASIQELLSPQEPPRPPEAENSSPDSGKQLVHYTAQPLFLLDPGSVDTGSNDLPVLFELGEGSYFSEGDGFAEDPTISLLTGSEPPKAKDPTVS
# Outline: as §1
# ELF4 = ELF4 (Homo sapiens, UniProt Q99607 1-663); settings: protein: recombinant; tags: N-terminal GST; dsDNA, one strand shown
# ELF4, sequence (Q99607 whole entry): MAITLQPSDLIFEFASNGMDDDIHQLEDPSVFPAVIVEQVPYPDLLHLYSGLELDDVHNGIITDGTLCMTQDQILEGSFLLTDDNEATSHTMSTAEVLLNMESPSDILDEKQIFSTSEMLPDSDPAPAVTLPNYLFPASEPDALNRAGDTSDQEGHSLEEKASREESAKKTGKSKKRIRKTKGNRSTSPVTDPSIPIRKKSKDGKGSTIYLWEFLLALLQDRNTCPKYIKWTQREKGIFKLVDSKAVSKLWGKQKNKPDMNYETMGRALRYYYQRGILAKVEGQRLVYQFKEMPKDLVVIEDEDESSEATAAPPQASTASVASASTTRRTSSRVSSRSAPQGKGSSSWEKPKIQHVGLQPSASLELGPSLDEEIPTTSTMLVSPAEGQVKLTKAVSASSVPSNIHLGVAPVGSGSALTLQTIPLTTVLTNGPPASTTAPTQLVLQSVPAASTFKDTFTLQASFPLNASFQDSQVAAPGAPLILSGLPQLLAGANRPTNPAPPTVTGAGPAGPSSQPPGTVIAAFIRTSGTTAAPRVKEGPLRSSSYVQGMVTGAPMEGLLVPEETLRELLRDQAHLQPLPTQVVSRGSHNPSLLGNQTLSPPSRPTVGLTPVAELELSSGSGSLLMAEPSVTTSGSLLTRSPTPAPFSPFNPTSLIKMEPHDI
# Outline: as §1
# ELK4 = target: T7, ELK4 (Homo sapiens, UniProt P28324-2 1-405); settings: protein: recombinant; tags: N-terminal GST; dsDNA, one strand shown
# T7 sequence: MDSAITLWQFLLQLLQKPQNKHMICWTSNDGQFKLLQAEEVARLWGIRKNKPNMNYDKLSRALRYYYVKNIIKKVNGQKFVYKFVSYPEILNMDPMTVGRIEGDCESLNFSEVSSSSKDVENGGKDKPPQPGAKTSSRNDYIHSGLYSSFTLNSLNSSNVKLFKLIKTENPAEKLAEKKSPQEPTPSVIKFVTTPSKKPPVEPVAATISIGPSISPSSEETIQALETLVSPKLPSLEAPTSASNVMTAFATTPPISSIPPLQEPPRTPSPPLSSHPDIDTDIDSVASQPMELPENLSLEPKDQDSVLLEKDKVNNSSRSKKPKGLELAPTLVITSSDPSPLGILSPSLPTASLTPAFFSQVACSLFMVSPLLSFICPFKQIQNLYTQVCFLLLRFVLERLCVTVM
# Outline: as §1
# ETV2 = target: T8, ETV2 (Homo sapiens, UniProt O00321 1-342); settings: protein: recombinant; tags: N-terminal GST; dsDNA, one strand shown
# T8 sequence: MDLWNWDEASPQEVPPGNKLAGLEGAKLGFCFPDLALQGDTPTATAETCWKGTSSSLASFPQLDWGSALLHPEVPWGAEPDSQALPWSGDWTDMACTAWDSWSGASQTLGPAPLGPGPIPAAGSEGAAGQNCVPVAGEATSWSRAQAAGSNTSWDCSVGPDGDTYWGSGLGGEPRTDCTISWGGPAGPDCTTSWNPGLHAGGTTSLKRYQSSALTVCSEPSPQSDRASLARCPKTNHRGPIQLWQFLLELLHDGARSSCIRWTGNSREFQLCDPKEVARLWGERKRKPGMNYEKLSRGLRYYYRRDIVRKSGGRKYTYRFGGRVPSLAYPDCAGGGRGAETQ
# Outline: as §1
# ELF3 = target: T9, ELF3 (Homo sapiens, UniProt P78545 1-371); settings: protein: recombinant; tags: N-terminal GST; dsDNA, one strand shown
# T9 sequence: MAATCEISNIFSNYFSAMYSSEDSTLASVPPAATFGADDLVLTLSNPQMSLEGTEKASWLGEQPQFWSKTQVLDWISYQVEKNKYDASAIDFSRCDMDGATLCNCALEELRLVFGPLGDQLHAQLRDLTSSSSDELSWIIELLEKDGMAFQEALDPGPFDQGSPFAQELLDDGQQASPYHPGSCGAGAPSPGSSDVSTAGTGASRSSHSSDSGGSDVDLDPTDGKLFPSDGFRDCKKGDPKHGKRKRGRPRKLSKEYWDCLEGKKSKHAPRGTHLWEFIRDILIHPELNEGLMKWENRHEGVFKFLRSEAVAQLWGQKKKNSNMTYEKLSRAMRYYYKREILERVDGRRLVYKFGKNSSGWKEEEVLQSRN
# Outline: as §1
# ETV1 = ETV1 (Homo sapiens, UniProt P50549 1-477); settings: protein: recombinant; tags: N-terminal GST; dsDNA, one strand shown
# ETV1, sequence (P50549 whole entry): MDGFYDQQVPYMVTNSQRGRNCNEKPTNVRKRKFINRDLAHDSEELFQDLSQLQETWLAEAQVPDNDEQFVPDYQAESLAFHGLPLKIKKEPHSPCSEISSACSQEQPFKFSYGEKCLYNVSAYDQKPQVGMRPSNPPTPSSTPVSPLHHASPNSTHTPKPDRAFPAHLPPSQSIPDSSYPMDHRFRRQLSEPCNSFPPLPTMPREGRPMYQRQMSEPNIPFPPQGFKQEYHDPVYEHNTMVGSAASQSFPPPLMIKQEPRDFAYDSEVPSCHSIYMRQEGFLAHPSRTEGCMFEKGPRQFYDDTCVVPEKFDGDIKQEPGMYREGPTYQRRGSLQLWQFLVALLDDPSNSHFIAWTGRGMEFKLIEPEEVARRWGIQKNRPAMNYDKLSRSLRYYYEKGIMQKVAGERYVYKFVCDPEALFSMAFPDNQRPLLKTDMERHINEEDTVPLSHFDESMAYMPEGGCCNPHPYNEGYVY
# Outline: as §1
sequence,measurement,setting,value
CGATCG,binding signal,FLI1,"1.18 fold enrichment (6-mer frequency, TF over GST control)"
same,binding signal,ELK1,"1.12 fold enrichment (6-mer frequency, TF over GST control)"
same,binding signal,GABPA,"1.14 fold enrichment (6-mer frequency, TF over GST control)"
same,binding signal,ERG,"1.1 fold enrichment (6-mer frequency, TF over GST control)"
same,binding signal,ELF1,"1.13 fold enrichment (6-mer frequency, TF over GST control)"
same,binding signal,EHF,"1.07 fold enrichment (6-mer frequency, TF over GST control)"
same,binding signal,SPI1,"1.02 fold enrichment (6-mer frequency, TF over GST control)"
same,binding signal,SPIB,"1.03 fold enrichment (6-mer frequency, TF over GST control)"
same,binding signal,FEV,"1.03 fold enrichment (6-mer frequency, TF over GST control)"
same,binding signal,ETV5,"1.03 fold enrichment (6-mer frequency, TF over GST control)"
same,binding signal,HSF1,"1.09 fold enrichment (6-mer frequency, TF over GST control)"
same,binding signal,ELF4,"1.04 fold enrichment (6-mer frequency, TF over GST control)"
same,binding signal,ELK4,"1.13 fold enrichment (6-mer frequency, TF over GST control)"
same,binding signal,ETV2,"1.12 fold enrichment (6-mer frequency, TF over GST control)"
same,binding signal,ELF3,"1.08 fold enrichment (6-mer frequency, TF over GST control)"
same,binding signal,ETV1,"1.03 fold enrichment (6-mer frequency, TF over GST control)"
